Screening results from PubChem BioAssay.
Sampled rows, rich in hits. Any-hit rate of the full collection: about 21%.
NS1 inh: qHTS Assay for Inhibitors of Influenza NS1 Protein Function; AID 2326, 2010; actives 0.4% (n = 270,000); Potency, µM (top dose mostly 46.1 µM), without a hit: at the top dose activity, positive = more growth; calls by dose curve; also: potency is read from the fitted curve at half-maximal effect; actives are rising curves; nearly all actives have a fitted effect of over 50% in size
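Compounds were scored for reversing the slow growth caused by influenza A NS1 in S. cerevisiae, measured by optical density at 600 nm. Assay medium contained 2% galactose at pH 6.0; NS1-free yeast of the same strain were the positive control.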
CHX counter: Cycloheximide Counterscreen for Small Molecule Inhibitors of Shiga Toxin | cell reporter, cycloheximide protein synthesis inhibition counterscreen | max response, % | actives 12% (n = 300,000) | AID 2314, 2010; in the data active = max response mostly above about 13%, no sharp cut-off; inactive = mostly below about 14%; also: read at 38.3 µM for the half of the compounds with a filed dose; 0% is about no effect
SARS PLP yeast: qHTS of Yeast-based Assay for SARS-CoV PLP; S. cerevisiae expressing SARS-CoV PLpro, growth rescue; Potency, µM (doses to about 32.9 µM), without a hit: top-dose activity, positive = growth rescue, actives largely listed as activators; actives 0.19% (n = 330,000); calls by dose curve; also: potency is read from the fitted curve at half-maximal effect; 0% is about no effect; nearly all actives have a fitted effect of over 55% in size
Pf growth 48h: Primary qHTS for delayed death inhibitors of the malarial parasite plastid, 48 hour incubation | P. falciparum luciferase growth in erythrocytes, 48 h | Potency, µM (top dose mostly 28.7 µM), inactives show at the top dose activity change, negative = inhibition, usual class: inhibitors | actives 5.9% (n = 310,000); also: potency is read from the fitted curve at half-maximal effect; % is scaled to controls: 0 for no effect and ±100 for the full control effect
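A one-generation exposure of luciferase-tagged malaria parasites in RPMI 1640/Albumax erythrocyte culture, 37 C and 5% CO2. Inhibition is inferred from decreased luminescence after adding detection reagent.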
Shiga toxin inh: A qHTS for Small Molecule Inhibitors of Shiga Toxin | Vero cells, Shiga toxin protein synthesis inhibition reporter | inhibition, % at 38.7 µM | actives 9.2% (n = 290,000); in the data active = inhibition mostly above about 28%, no sharp cut-off; inactive = mostly below about 43%; also: 0% is about no effect
Pf growth 96h: Primary qHTS for delayed death inhibitors of the malarial parasite plastid, 96 hour incubation; P. falciparum luciferase reporter growth, 96 h; Potency, µM (titrated, usually from 28.7 µM), for the others: at the top dose activity change, negative = inhibition, hits mostly inhibitors; actives 6.9% (n = 320,000); also: potency is read from the fitted curve at half-maximal effect; % is scaled to controls: 0 for no effect and ±100 for the full control effect
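Infected RBCs, 2% Hct / 0.05% parasitemia final; luciferase-reporter P. falciparum; cpd 96 h, 37 C, 5% CO2; luciferase detection reagent; luminescence.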
* marks the source's active call; other numbers are inactive results; [ ] = another dose, or the depositor's remark. Unless noted, calls follow the shape of the dose curve; as a rule, active = well fitted inhibition curve with a large enough effect; inconclusive = small, poorly fitted or top-dose-only effect, or another doubt; inactive = no such curve, though single readings can be large or run the other way.

CC(=O)/C(N=Nc1ccc2c(c1)OCO2)=C(\C)O was read as NS1 inh 16%, CHX counter 74*, SARS PLP yeast -2%, Pf growth 48h 176%, Shiga toxin inh 108* and Pf growth 96h 157%.
Screening Cc1c(N=C2C=C(Br)C(=O)C(Br)=C2)c(=O)n(-c2ccccc2)n1C returned NS1 inh 5%, CHX counter 5, SARS PLP yeast -2%, Pf growth 48h -14%, Shiga toxin inh 15 and Pf growth 96h inconclusive.
`CCOC(=O)N1CCN(C(=O)c2nn(-c3cc(OC)cc(OC)c3)c(=O)c3ccccc23)CC1` gave NS1 inh -17%, CHX counter 9, SARS PLP yeast -5%, Pf growth 48h -21% and Shiga toxin inh -2.
CC(C)C(NS(=O)(=O)c1ccc2c(c1)Cc1cc(S(=O)(=O)NC(C(=O)O)C(C)C)ccc1-2)C(=O)O (configuration not stated) was read as CHX counter 1, SARS PLP yeast -1%, Pf growth 48h 6%, Shiga toxin inh -6 and Pf growth 96h inconclusive.
`Cc1ccc2nc(-c3ccc(N4C(=O)CC(N5CCC(C(N)=O)CC5)C4=O)cc3)sc2c1` (configuration not stated) gave NS1 inh -5%, CHX counter 26*, SARS PLP yeast -85%, Pf growth 48h 62%, Shiga toxin inh 33 and Pf growth 96h 25%.
For C=C(c1ccccc1Cl)[n+]1ccccc1 the results were NS1 inh -4%, CHX counter 0, SARS PLP yeast 0%, Pf growth 48h 2.9µM* and Pf growth 96h 1.7µM*.
Screening CC(=O)N1c2ccc(S(=O)(=O)N3CCCC3C(=O)Nc3ccc(C)cc3)cc2CC1C (configuration not stated) returned NS1 inh -2%, CHX counter -2, SARS PLP yeast -1%, Pf growth 48h 1%, Shiga toxin inh 9 and Pf growth 96h inconclusive.
Cc1ccccc1C(=O)N1CCC(C(=O)N(C)CCOc2ccccc2)CC1 was read as NS1 inh -4%, CHX counter -3, SARS PLP yeast -3%, Pf growth 48h inconclusive, Shiga toxin inh -7 and Pf growth 96h -10%.
Screening COc1ccccc1NC(=O)c1oc2ccccc2c1NC(=O)C1CC1 returned NS1 inh -2%, CHX counter -3, SARS PLP yeast 7%, Pf growth 48h 12µM*, Shiga toxin inh -12 and Pf growth 96h 15µM*.
Screening CC(=O)c1c(C)[nH]c(C(=O)Nc2cc(F)ccc2C)c1C returned NS1 inh -24%, CHX counter 10, SARS PLP yeast -9%, Pf growth 48h 0%, Shiga toxin inh -1 and Pf growth 96h 6%.
`CCn1nnnc1SCC(=O)Nc1ccc2c(c1)OCCO2` gave NS1 inh -2%, CHX counter 44*, SARS PLP yeast inconclusive, Pf growth 48h 465%, Shiga toxin inh 64* and Pf growth 96h inconclusive.
Screening Cc1cccc(NC(=O)c2cc(=O)c3ccccc3o2)n1 returned NS1 inh -18%, CHX counter 24*, SARS PLP yeast 0%, Pf growth 48h 60%, Shiga toxin inh 56 and Pf growth 96h 57%.
COc1cc(NC(=O)C/C(C)=N/NC(=O)C(OC)c2ccccc2)c(OC)cc1Cl (configuration not stated) was read as NS1 inh 22%, CHX counter -4, SARS PLP yeast -1%, Pf growth 48h 0%, Shiga toxin inh 16 and Pf growth 96h -25%.
CC(C)c1ccc(S(=O)(=O)N2CCN(C(C)C(=O)Nc3ccccc3-c3ccccc3)CC2)cc1 (configuration not stated) was read as NS1 inh inconclusive, CHX counter 1, SARS PLP yeast 3%, Pf growth 48h 9.3µM*, Shiga toxin inh -8 and Pf growth 96h 5.2µM*.
For COc1cc(NC(=O)c2c(F)cccc2F)nc(OC)n1 the results were NS1 inh 4%, CHX counter 33*, SARS PLP yeast 2%, Pf growth 48h 94%, Shiga toxin inh 98* and Pf growth 96h inconclusive.
For O=C(/C=C/c1cccs1)c1ccc(N2CCOCC2)cc1 the results were NS1 inh -5%, CHX counter -4, SARS PLP yeast -4%, Pf growth 48h inactive, Shiga toxin inh 33 and Pf growth 96h inactive.
For COc1ccccc1-n1c(SCC(=O)O)nc2c(sc(=S)n2-c2ccc(C)c(C)c2)c1=O the results were NS1 inh inconclusive, CHX counter -2, SARS PLP yeast 0%, Pf growth 48h -2%, Shiga toxin inh -16 and Pf growth 96h inconclusive.
For Cc1ccc(NC(=O)CN(C)C(=O)CCC(=O)c2cccs2)cc1 the results were NS1 inh 4%, CHX counter -1, SARS PLP yeast -16%, Pf growth 48h 21%, Shiga toxin inh -5 and Pf growth 96h 161%.
`COC(=O)C1=C(C)N(C)C(C)=C(C(=O)OC)C1c1ccc(F)c(Br)c1` gave NS1 inh -13%, CHX counter -1, SARS PLP yeast -15%, Pf growth 48h 9.3µM*, Shiga toxin inh 0 and Pf growth 96h -11%.
`COc1ccc(-n2ncc3c(NCc4ccco4)ncnc32)cc1` gave NS1 inh -21%, CHX counter 39*, SARS PLP yeast 2%, Pf growth 48h 87%, Shiga toxin inh 90* and Pf growth 96h 262%.
For Cn1cnnc1SCC(=O)c1c(N)n(Cc2ccccc2)c(=O)n(C)c1=O the results were CHX counter 10, SARS PLP yeast 0%, Pf growth 48h inconclusive, Shiga toxin inh -4 and Pf growth 96h inconclusive.
Cc1cccc(-n2c(C)cc(/C=N\NC(=O)c3ccco3)c2C)c1 was read as NS1 inh -2%, CHX counter 35*, SARS PLP yeast 0%, Pf growth 48h 8.3µM*, Shiga toxin inh 96* and Pf growth 96h 13%.
For Cn1cc(CCNCc2cn[nH]c2-c2ccc(-c3ccccc3)cc2)cn1 the results were NS1 inh 5%, CHX counter 31*, SARS PLP yeast -2%, Pf growth 48h inconclusive, Shiga toxin inh 54* and Pf growth 96h -20%.
For CC1(C)CC(=O)C2=C(C1)Nc1ccccc1NC2 the results were CHX counter 44*, SARS PLP yeast 0%, Pf growth 48h -2%, Shiga toxin inh 139* and Pf growth 96h -7%.
Screening COC(=O)c1sc2nc(-c3ccco3)ccc2c1N returned NS1 inh -15%, CHX counter 68*, SARS PLP yeast -10%, Pf growth 48h 0%, Shiga toxin inh 93* and Pf growth 96h 0%.
Screening c1ccc(-c2c[n+]3c(n2-c2ccccc2)CCC3)cc1 returned NS1 inh 7%, CHX counter -1, SARS PLP yeast 1%, Pf growth 48h 0.83µM*, Shiga toxin inh 18 and Pf growth 96h inconclusive.
For O=[N+]([O-])c1ccc([As](=O)(O)O)cc1 the results were Pf growth 48h 3µM* and Pf growth 96h 1.7µM*.
